This excerpt belongs to a sample that is enriched for hits.
ERG-DNA inh – qHTS for Small Molecule Inhibitors of the ERG Ets/DNA interaction. 0.028% of 370,000 active. AID 624246, 2012. Potency, µM (highest dose often 76.9 µM), for inactives: top-dose FP activity, negative = inhibition, usual class: inhibitors. Transcriptional regulator ERG (Homo sapiens), P11308. fluorescence polarization, His-ERG Ets domain / labelled DNA; active means well fitted inhibition curve with a large enough effect in the polarisation, with a control signal flat; inconclusive means small, poorly fitted or top-dose-only effect, or effect the other way, or a change in a side signal; inactive means no such curve, though single readings can be large or run the other way; the % refers to the polarisation;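 further: polarization taken with two DNA probes labelled with fluorescein and Texas red; potency means the concentration at half of the fitted maximal effect; % of control where 0% means no effect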
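His-tagged ERG Ets domain (1 uM in the protein solution; 300mM KCl, 50mM Tris-HCl, 1mM EDTA, 1mM DTT, pH 7.5) received compound, then a probe mix of 5 nM fluorescein-DNA and 100nM Texas-615-DNA. Fluorescence polarization was read for both dyes.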
RORgamma inh – qHTS for inhibitors of ROR gamma transcriptional activity. Nuclear receptor ROR-gamma (Mus musculus), P51450. Drosophila S2 Gal4-RORgamma UAS-luciferase reporter, 20 h. Potency, µM (highest dose often 53.6 µM), for the others: top-dose activity change, negative = inhibition, most hits filed as inhibitors. 5.4% of 310,000 active. AID 2551, 2010; further: potency means the concentration at half of the fitted maximal effect; on the % scale 0 is the no-effect control and ±100 the full control effect; nearly all actives have a fitted effect of over 60% in size
Target sequence (P51450 whole entry, looked up, the tested form may be a part): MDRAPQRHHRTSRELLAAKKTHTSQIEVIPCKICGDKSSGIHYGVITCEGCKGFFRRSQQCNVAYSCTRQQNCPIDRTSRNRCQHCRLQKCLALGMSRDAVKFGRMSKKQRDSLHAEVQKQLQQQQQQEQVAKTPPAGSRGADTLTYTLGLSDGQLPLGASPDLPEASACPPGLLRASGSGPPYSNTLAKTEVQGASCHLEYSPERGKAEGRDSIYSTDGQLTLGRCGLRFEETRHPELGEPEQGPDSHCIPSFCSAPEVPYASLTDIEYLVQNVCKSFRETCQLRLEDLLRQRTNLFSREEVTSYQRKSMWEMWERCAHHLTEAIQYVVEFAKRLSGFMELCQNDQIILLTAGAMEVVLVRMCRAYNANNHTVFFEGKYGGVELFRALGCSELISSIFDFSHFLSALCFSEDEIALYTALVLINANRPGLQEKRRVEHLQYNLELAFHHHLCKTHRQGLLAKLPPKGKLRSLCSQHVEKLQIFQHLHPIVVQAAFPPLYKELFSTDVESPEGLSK
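Drosophila Schneider cells stably carrying a metallothionein-driven Gal4 DBD–ROR gamma fusion and a UAS-Photinus luciferase reporter were exposed to compound for 1 hr, then induced with copper sulfate (700 uM final) for 20 hr at ambient temperature before luminescence reading.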
Integrin act MD – qHTS for Activators of Integrin-Mediated Alleviation for Muscular Dystrophy; alpha7betagal myoblasts, beta-gal FDG fluorescence, 48 h; Potency, µM (series often up to 38.3 µM), without a hit: at the highest dose activation, hits mostly activators; 0.064% of 350,000 active;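 further: potency means the concentration at half of the fitted maximal effect; 100% = response of the positive control SU9516; nearly all actives have a fitted effect of over 60% in size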
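alpha7betagal+/- myoblasts (passage 13, 250/well) treated 48 h at 37C with compounds at 1:260 dilution of DMSO stock. Lysed, then beta-galactosidase activity read as FDG fluorescence (ex 480/em 540) after 30 min, with pre-read for autofluorescence.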
VP16 counter – VP16 counterscreen qHTS for inhibitors of ROR gamma transcriptional activity | Drosophila S2 Gal4-VP16 UAS-luciferase, luminescence, 20 h | 3.5% of 310,000 active | Potency, µM (titrated, usually from 53.6 µM), without a hit: top-dose activity, negative = inhibition, usual class: inhibitors;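 further: Gal4-VP16 expression switched on by copper sulfate through the metallothionein promoter; potency means the concentration at half of the fitted maximal effect; on the % scale 0 is the no-effect control and ±100 the full control effect; nearly all actives have a fitted effect of over 50% in size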
Giardia kill – Small Molecules that selectively kill Giardia lamblia: qHTS; Giardia lamblia trophozoite viability; activity change, % at 7.66 µM, hits read low; 0.15% of 340,000 active; in the data active means activity change below about -80%; inconclusive means between about -30% and that limit;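 further: parasites exposed to compound for two days anaerobically before the ATP read; on the % scale 0 is the no-effect control and ±100 the full control effect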
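Trophozoite viability was measured as ATP-dependent luminescence, read 15-30 min after reagent addition. Before that, parasites at 100 cells/well were exposed to compounds for 48 h, anaerobically, at 37 deg C.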
* marks the source's active call; other numbers are inactive results; u = inconclusive; x = no result shown; [ ] = dose if it differs, or a comment. Unless noted, the call rests on the fitted dose curve; in most records, active means well fitted curve in the direction sought with a large enough effect; inconclusive means small, poorly fitted or top-dose-only effect, or another doubt; inactive means no such curve, though single readings can be large; an effect the other way counts as inactive or inconclusive.

SMILES | ERG-DNA inh | RORgamma inh | Integrin act MD | VP16 counter | Giardia kill
Cc1nn2c(c1-c1ccc(Cl)cc1)N=C(c1ccco1)CC2c1ccccc1 (centres undefined) | 0% | -22% | 21% | 2% | -6
O=C(/C=C/NNC(=O)c1ccc(Cl)cc1)c1ccccc1 | -3% | 11µM* | 5% | u | 7
O=C(N/N=C/c1ccco1)c1cc(C2CC2)nc2ccccc12 | x | -43% | x | 6% | x
CC12CCC(C(=O)O)(c3nc4cc([N+](=O)[O-])ccc4nc31)C2(C)C (centres undefined) | 34% | -3% | 9% | 7% | 4
CN(C(=O)COC(=O)CSc1cc(Cl)ccc1Cl)c1c(N)n(Cc2ccccc2)c(=O)[nH]c1=O | 3% | x | 0% | x | -4
COc1cc2c(cc1OC)C(c1ccc(-c3ccc(Cl)cc3Cl)o1)=NCC2 | 0% | 6.3µM* | 0% | 20µM* | -2
Cc1ccc(S(=O)(=O)NNC(=S)NC(=O)c2ccc([N+](=O)[O-])cc2)cc1 | u | -44%[10 µM] | 14% | u | -9
COc1ccc(Cn2c(SCC#N)nc3ccc(N4CCOCC4)cc3c2=O)cc1 | -7% | 10µM* | -39% | u | -13
Cc1cc(C(=O)CCl)c(C)n1-c1ccon1 | 12% | 8.9µM* | -63% | u | 27
C=CC(=O)CC | x | 27% | x | 22% | x
Cc1[nH]c(=O)[nH]c(=O)c1/C=N/NC(=O)[C@H](C)N | u | 112µM* | 18% | u | -6
CCOC(=O)c1ccc(N2N=C(C)/C(=C/C=C/c3ccco3)C2=O)cc1 | -4% | 42% | -30% | -11% | -5
CCOC(=O)N1CCN(C(=S)Nc2cccc(C)c2)CC1 | 7% | -41% | -21% | -4% | 3
COc1cc(/C=N/Nc2ccc(Cl)c(C(=O)O)c2)ccc1OC(=O)c1ccc(F)cc1 | 15% | -29% | 18% | 7% | -10
O=C(N/N=C/c1cccc(Oc2ccccc2)c1)c1ccc(O)cc1O | -3% | 0.63µM* | -25% | 2.2µM* | 13
Cn1c(=O)[nH]c(=O)c2c1nc([N+](=O)[O-])n2Cc1ccccc1 | 11% | 4µM* | -68% | 5.6µM* | 2
Cc1cc(NC(=O)c2cc(-c3cccnc3)nc3c(C)c(C)ccc23)no1 | -15% | u | 4% | -26% | 1
CC(C)CC(=O)NNC(=S)Nc1ccc(S(N)(=O)=O)cc1 | 7% | 18µM* | 6% | -3%[10 µM] | -17
CC(=O)OCON[N+]([O-])=NC(C)C | x | 0% | x | 28% | u
COc1ccc(C(=O)NC(=S)N2CCNC(=O)C2)cc1Br | -11% | 16µM* | 27% | u | 21
CCOc1ccc(N(CC(=O)Nc2cccc(Cl)c2)S(=O)(=O)c2c(C)noc2C)cc1 | 0% | 16µM* | -18% | 13µM* | u
C=CCc1cccc(/C=N/NC(=O)CCC(=O)Nc2ccc(C)cc2)c1O | 0% | 1.6µM* | -18% | u | 5
Cc1cccc(NC(=S)N2CCC(c3nc4ccccc4o3)CC2)c1 | 4% | 7.1µM* | 9% | 8%[10 µM] | -12
Cc1cc(=O)n(CC(=O)Nc2cc(Cl)ccc2C)c(C(C)C)n1 | 10% | 9% | 23% | -1% | 7
COc1ccc(-n2nc([N+](=O)[O-])c(=NCCc3ccc(Cl)cc3)n2O)cc1 | x | 15% | 31% | -5% | -84*
SMILES | ERG-DNA inh | RORgamma inh | Integrin act MD | VP16 counter | Giardia kill
CC(=O)c1c(N2CCN(C)CC2)[nH]c(-c2ccccc2)nc1=S | 6% | 10µM* | -61% | -20% | 8
O=[N+]([O-])c1cc(S(=O)(=O)NCCN2CCOCC2)ccc1Sc1nnnn1-c1ccccc1 | -3% | 11µM* | -19% | 20µM* | -9
Clc1ccc(/C=C\c2nccc3c2[nH]c2ccccc23)cc1 | 7% | 1.6µM* | -56% | u | -5
COc1cc(OC)cc(C(=O)NCC(=O)OCC(=O)/C=C2/N(C)c3ccccc3C2(C)C)c1 | 53% | -12% | 0% | 18µM* | -14
C=CCn1c(-c2ccc(Cl)cc2)cnc1SC(C)C(N)=O (centres undefined) | 6% | 7.9µM* | -15% | u | 3
Cc1cc(N2CCN(c3nc4ccccc4s3)CC2)n2ncnc2n1 | 7% | u | -37%[7.66 µM] | 11µM* | 10
Oc1cccc(/C=N/Nc2cccc3cccnc23)c1 | 9% | 7.1µM* | 3% | u | -25
CS(=O)(=O)Nc1ccc(Cc2ccc(NS(C)(=O)=O)cc2)cc1 | -11% | 36% | -4% | u | 0
Cc1nn(C)c(C)c1CN(Cc1nc(CCC(C)C)no1)C(C)C | 3% | 7.1µM* | -3% | 4µM* | -3
CC(C)C[C@H](NC(=O)c1nc[nH]c1C(=O)N[C@@H](CCCCNC(=O)OC(C)(C)C)C(=O)OC(C)(C)C)C(=O)OC(C)(C)C | -2% | 5µM* | -35% | 11µM* | -7
O=C(NCCc1ccccc1)C(=O)NC1CCCCC1 | x | -4% | u | 12% | 9
Cc1ccccc1NC(=O)CCCSc1nc2ccccc2s1 | 5% | 13µM* | -13% | 2.5µM* | 9
CC1CCCCN1S(=O)(=O)c1ccc(C(=O)Nc2nnc(-c3ccccc3Cl)o2)cc1 (centres undefined) | -4% | 0.71µM* | -29% | 0.5µM* | -11
NC1=NC[C@H](Cc2ccccc2)N1CCc1cc(C(F)(F)F)cc(C(F)(F)F)c1 | 13% | 2% | -42% | 0% | 4
CCn1c(=N)n(CC(=O)c2cccc([N+](=O)[O-])c2)c2ccccc21 | -4% | -25% | -1% | -2% | -27
CCn1cc(SCC(=O)N2CCOCC2)c2ccccc21 | -1% | -2% | 5% | 1% | 25
COc1ccccc1N1CCN(CCC(=O)Nc2ccc(F)cc2)CC1 | 0% | 1% | 17% | -4% | -6
Cc1cc(/C=N/n2cnnc2)c(C)n1-c1ccc(OCc2ccc(Cl)cc2)cc1 | 12% | 2.8µM* | -33% | u | 8
CCOC(=O)c1c(C)c(-c2ccccc2)n(CC(=O)NCCc2cccc(C)c2)c1C | 3% | x | x | x | x
Cc1cc(C(=O)Nc2ccc(N3CCOCC3)c(Cl)c2)c(C)o1 | 9% | 3.2µM* | -32% | -24% | -15
Cc1cc(N2CCN(c3ccc(C(F)(F)F)cc3[N+](=O)[O-])CC2)c2ccccc2n1 | 0% | -43% | 0% | u | -6
CCCCN(C(=O)Cc1coc2cc(C)c(C)cc12)c1c(N)n(Cc2ccccc2)c(=O)[nH]c1=O | 4% | x | 9% | x | -18
